According to PMC5540273 (PLoS ONE, 2017):

Legend:
Details in all cases: concentration: 1 μM, replicates: in singlicate; n = 1
CAMK1 = tested on: CAMK1
CAMK2A = tested on: CAMK2A
CAMK2B = tested on: CAMK2B
CAMK2D = tested on: CAMK2D
CAMK2G = tested on: CAMK2G
CAMK4 = tested on: CAMK4
CAMKK1 = tested on: CAMKK1
CAMKK2 = tested on: CAMKK2
CASK = tested on: CASK
CDC2L1 = tested on: T1, CDC2L1
T1 construct: gene CDK11B
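Note: KINOMEscan kinase panel screen.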

Structure (SMILES)	%Inh (CAMK1) [%]	%Inh (CAMK2A) [%]	%Inh (CAMK2B) [%]	%Inh (CAMK2D) [%]	%Inh (CAMK2G) [%]	%Inh (CAMK4) [%]	%Inh (CAMKK1) [%]	%Inh (CAMKK2) [%]	%Inh (CASK) [%]	%Inh (CDC2L1) [%]
CN(C)CCNS(=O)(=O)c1ccc(-c2ccnc3[nH]ccc23)cc1 [GSK977620]	50	0	0	0	5	57	0	0	3	0
Cl.Cl.NCC(NC(=O)c1cc(-c2cccnc2)c(-c2ccnc3[nH]ccc23)s1)c1ccccc1 (centres unmarked) [GSK1323434]	32	0	0	8	14	0	14	24	30	0
Cc1ccc(NC(=O)c2ccnc(N3CCCCC3)c2)cc1-c1ccc(C(=O)NCC2CC2)cc1 [GW775610]	0	0	0	0	0	10	0	0	0	6
O=C(O)C(F)(F)F.O=c1[nH]ccc2nc(N[C@@H]3CCNC3)nc(Nc3cc(Cl)cc(Cl)c3)c12 [GSK2188764]	84	71	37	60	57	95.9	75	46	19	1
COc1cccc2c(-c3ccncc3)c(-c3ccc(F)cc3)nn12 [GW468513]	0	0	0	0	13	0	6	5	0	0
Nc1ncc(-c2cn[nH]c2)c2scc(-c3ccc4c(c3)CCN4C(=O)Cc3ccccc3)c12 [GSK2593067]	33	0	0	0	18	0	56	8	13	0
CC(C)c1nc(-c2ccc(F)c(NS(=O)(=O)c3c(F)cccc3F)c2)c(-c2ccnc(Nc3ccc(N4CCOCC4)nc3)n2)s1 [GSK1804250]	54	0	0	7	27	0	17	21	0	0
COc1cccc(NC(=O)NCCNc2ccnc(Nc3ccc(F)cc3)n2)c1 [GSK1379879]	7	0	0	0	14	0	13	3	0	0
